D2 ag-1 = activates the human D2 dopamine receptor; P14416; DiscoveRx PathHunter D2 beta-arrestin, luminescence, 90 min; 100% = 57 uM dopamine signal; activation, % (test concentration not listed); 360,000 compounds, 0.084% hits; in the data active means activation above about 40%; inconclusive means between about 15% and that limit
Target sequence (P14416 whole entry, looked up): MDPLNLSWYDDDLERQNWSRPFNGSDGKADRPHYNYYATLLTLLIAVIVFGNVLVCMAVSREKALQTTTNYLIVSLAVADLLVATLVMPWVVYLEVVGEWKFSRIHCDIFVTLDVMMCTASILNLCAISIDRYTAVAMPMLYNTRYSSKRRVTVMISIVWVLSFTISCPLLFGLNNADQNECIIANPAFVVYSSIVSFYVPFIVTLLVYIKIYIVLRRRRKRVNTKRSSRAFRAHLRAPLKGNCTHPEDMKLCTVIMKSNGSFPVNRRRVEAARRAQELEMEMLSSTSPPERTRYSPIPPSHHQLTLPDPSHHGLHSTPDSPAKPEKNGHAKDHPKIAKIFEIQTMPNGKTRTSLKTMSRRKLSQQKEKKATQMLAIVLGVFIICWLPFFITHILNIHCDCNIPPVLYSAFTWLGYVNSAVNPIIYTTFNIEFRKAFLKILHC
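DiscoveRx PathHunter D2 beta-arrestin cells (2,100/well) attached overnight, then compound-stimulated 90 min at 37 C in HBSS/10 mM HEPES/0.1% Tween-20 buffer; beta-galactosidase complementation read by luminescence after 1 h at ambient temperature. Dopamine 57 uM final (EC100) as control.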
D2 PAM-1 = positive allosteric modulators of human D2 dopamine receptor; DiscoveRx D2 beta-arrestin cells, luminescence, 90 min; 100% = 57 uM dopamine signal; P14416; potentiation, % (concentration not given with the values); 360,000 compounds, 0.23% hits; in the data active means potentiation above about 50%; inconclusive means mostly about 30% to 49%
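PathHunter beta-arrestin assay in DiscoveRx D2 cells. Compounds were added with an EC20 of dopamine (50 nM final) for 90 min at 37 deg C. Luminescence was read 1 h after detection reagent, with 57 uM dopamine as the EC100 control.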
D2 antag = D2 dopamine receptor (human) antagonism | 340,000 compounds, 2% hits | HEK293 TREx D2 cells, calcium flux, dopamine EC80 | P14416 | inhibition, % at 10 µM; in the data active means inhibition above about 30%; inactive means below that, where a call was filed; further: 0% is about no effect
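Calcium flux kinetic readout in an inducible HEK293 TREx D2 line plated overnight at 30 C. After 180 s compound exposure, an EC80 dopamine challenge follows with another 180 s kinetic read to detect antagonism.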
D2 ag-2 = D2 dopamine receptor (human) agonism; 340,000 compounds, 0.53% hits; P14416; activation, % at 2 µM; HEK293 T-REx D2 cells, calcium flux agonist mode;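 active means activation over 3 SD above normal in the single-dose calcium agonist read, cut at about 30% in these data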; further: 0% is about no effect
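Tetracycline-induced HEK293 Trex cells with D2 receptor force-coupled to calcium signaling, plated overnight at 30 C and loaded with no-wash calcium dye. Calcium flux read kinetically for 180 s after compound addition; responses flag agonists.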
D2 PAM-2 = positively modulates the human D2 dopamine receptor allosterically | P14416 | HEK293 T-REx D2, calcium flux, EC20 dopamine potentiation | potentiation, % at 10 µM | 340,000 compounds, 0.34% hits | AID 485347;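 active means potentiation over 3 SD above the plate norm, cut at about 30% in these data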; further: 0% is about no effect
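Potentiation of an EC20 dopamine calcium response measured kinetically over 180 s, after a preceding 180 s compound-only read flagging agonists. Cells: inducible Hek293 Trex D2 line, 4000/well, cultured overnight at 30 C before dye loading.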
An asterisk follows results filed as active; ? = inconclusive; · = not tested or not shown. This is a sample that favours compounds with a hit; in the whole collection about 2.4% have one here.

SMILES | D2 ag-1 | D2 PAM-1 | D2 antag | D2 ag-2 | D2 PAM-2
CCOc1ccccc1N1CCN(Cc2cnc(-c3ccccc3)[nH]2)CC1 | 2 | -6 | 78* | 0 | -24
CC(=O)c1cccc(NC(=O)CSc2nc(=O)n(Cc3ccco3)c3c2CCC3)c1 | · | · | · | 1 | 8
CN(CC(=O)Nc1cc(S(=O)(=O)N2CCCC2)ccc1Cl)Cc1ccc2c(c1)OCO2 | -2 | -8 | 32* | -1 | -16
O=C1CC(C(=O)Nc2ccccc2)N=C(N2CCOCC2)N1 (stereo unspecified) | -5 | -12 | -26 | 0 | 4
CCOC(=O)Cn1c(CN2CCN(c3cccc(Cl)c3)CC2)nc2c1c(=O)[nH]c(=O)n2C | -4 | -7 | 30* | 0 | -25
CCOc1ccc(Nc2sc(C(=O)c3ccc4c(c3)OCO4)c(N)c2S(=O)(=O)c2ccc(C)cc2)cc1 | · | · | · | · | 1
Cc1nn(-c2ccccc2)c2sc(C(=O)Nc3cccc(Br)c3)cc12 | · | · | · | 1 | 8
COC(=O)CN(c1ccc(F)cc1)S(=O)(=O)c1ccccc1 | -1 | -4 | 47* | 4 | ·
Cc1ccc(S(=O)(=O)N2CCC(C(=O)N3CC(C)OC(C)C3)CC2)cc1 (stereo unspecified) | -4 | -12 | 50* | -1 | 2
N/C(Cc1ccc(Cl)cc1Cl)=N\OC(=O)c1ccccc1F | 15 | 61* | -4 | -1 | -2
CCc1ccccc1NC(=O)c1cnc2scc(C)n2c1=O | -5 | 0 | · | · | ·
Cc1ccc(S(=O)(=O)CCC(=O)OCC(=O)N2c3ccccc3NC(=O)C2(C)C)cc1 | -3 | -15 | 90* | 0 | 6
Cc1ccc(NC(=O)CCCn2c(=O)oc3ccccc32)c(O)c1 | -1 | -11 | -10 | 0 | 4
O=C(c1ccc2c(c1)N(Cc1ccccc1)C(=O)c1ccccc1S2(=O)=O)N1CCOCC1 | · | · | · | -1 | 5
CC1CCN(CCOc2ccccc2-c2ccccc2)CC1 | -5 | -14 | 75* | 0 | -15
COc1ccccc1C(=O)OCc1cc(=O)n2nc(C3CCCCC3)sc2n1 | · | · | · | 0 | 14
Cc1cccc(-c2nc(CSc3nncn4c3cc3oc(C)cc34)c(C)o2)c1 | · | · | · | 0 | 0
O=C(CCNC(=O)c1ccc(Br)cc1)Nc1cccc(S(=O)(=O)N2CCCC2)c1 | -4 | -26 | 38* | -1 | -1
O=C(CN1CCCCCC1)Nc1ccc(Br)cn1 | -5 | -3 | 41* | -1 | 12
Cc1cc2n(n1)C(c1ccccc1)CC(c1ccc(Br)cc1)=N2 (stereo unspecified) | 6 | 10 | 52* | 8 | -2
COc1cccc(/C=N/NC(=O)CCc2c(C)n[nH]c2C)c1 | 1 | -9 | -14 | 0 | 9
CC1=C(n2nnc([N+](=O)[O-])n2)C(c2cccnc2)C(C#N)=C(N)O1 (stereo unspecified) | ? | 110* | -4 | 1 | 6
CC(=O)NC(c1cccc(F)c1)c1nc(-c2cccs2)cs1 (stereo unspecified) | 5 | -2 | · | · | ·
O=C(N/N=C/c1ccc2c(c1)OCO2)C1CC1 | 0 | -11 | 2 | 0 | -14
CCCCS(=O)(=O)N1C2=NC(C(=O)OC)=C(C(=O)OC)[C@@H]3N(C)c4ccc(OC)cc4[C@]23C[C@H]1C(=O)OC | -3 | -4 | 34* | 0 | 3
SMILES | D2 ag-1 | D2 PAM-1 | D2 antag | D2 ag-2 | D2 PAM-2
Cc1cc(F)ccc1C(O)c1ncc(-c2cccc3ccccc23)[nH]1 (stereo unspecified) | -3 | -4 | · | · | ·
CCCn1c(N)c(N(CCOC)C(=O)c2ccccc2)c(=O)[nH]c1=O | -1 | -1 | 55* | 1 | -11
COc1ccc(CCC(=O)NC2CCC(C)CC2)cc1 (stereo unspecified) | -4 | -8 | -11 | 0 | -14
O=S1(=O)C=CC(Sc2nc3ccccc3[nH]2)C1 (stereo unspecified) | -4 | -2 | -3 | -2 | -2
Cc1ccc(SCC(=O)Nc2cccc(S(=O)(=O)N3CCOCC3)c2)cc1C | -2 | -4 | 35* | 0 | 8
COc1ccc(Cl)cc1NC(=O)Nc1cccc([N+](=O)[O-])c1C | -5 | -57 | 66* | 1 | -26
Cc1cc(C)c(S(=O)(=O)N/N=C/c2ccc3c(c2)OCO3)c(C)c1 | 3 | -22 | 74* | 9 | -21
COc1ccc(C(=O)NCC(c2ccco2)N(C)C)cc1S(=O)(=O)NCc1ccc(Cl)cc1 (stereo unspecified) | -2 | -39 | 78* | 0 | -24
Cc1c(C(=O)NCCN(C)C)oc2ccc(S(=O)(=O)N3CCC4(CC3)OCCO4)cc12 | 0 | -2 | 33* | 1 | ·
COc1ccc(-c2nc(C)c(CCNC(=O)c3ccc(F)c(F)c3)s2)cc1 | · | · | · | · | 7
CC(=O)Nc1cccc(NC(=O)c2cc3c(=O)n4cccc(C)c4nc3n2C)c1 | · | · | · | -2 | -3
O=C(c1ccc([N+](=O)[O-])o1)N1CCN(c2nc3c(Cl)cccc3s2)CC1 | 10 | 69* | 0 | 0 | 2
COc1ccc2c(c1)C=C(CN1CCN(Cc3ccccc3C)C(CCO)C1)CO2 (stereo unspecified) | 4 | -25 | 58* | -1 | -20
COc1ccc(C2=CC(=O)C[C@H](c3ccc(OC)cc3)C2)cc1 | -2 | -8 | · | · | 0
CCOc1ccc(NC(C)=O)cc1[N+](=O)[O-] | 1 | -10 | 6 | 0 | -7
CCC(C)Nc1nc2c(c(=O)n(C)c(=O)n2C)n1Cc1cccc(C)c1 (stereo unspecified) | -1 | 10 | 15 | -2 | -7
COc1cc(-c2cc(OC)c3c(C)oc(C)c3c(=O)c2)ccc1OC(=O)c1cccc(Cl)c1 | · | · | · | · | -11
Cc1cc(NC(=O)NC(=O)c2cccc(OC(F)(F)C(F)F)c2)n[nH]1 | -5 | -7 | -2 | 1 | -5
Cc1ccc(CC(=O)Nc2ncc([N+](=O)[O-])s2)cc1 | -4 | 67* | 17 | 2 | 4
O=C(CS(=O)(=O)c1cccc2nsnc12)N1CCN(c2ccc(F)cc2)CC1 | · | · | · | 1 | ·
Nc1ccc2nc(CCc3ccccc3)[nH]c2c1 | -1 | -2 | -9 | -1 | 0
CN1CCN(C(=O)CSc2nc(-c3cccs3)ccc2C#N)CC1 | 2 | -5 | -5 | -1 | 37*
COc1ccccc1Nc1nc(N)nc(CN2CCN(c3ccccc3F)CC2)n1 | 1 | -29 | -7 | -1 | 19
O=C1CCC(c2ccccc2)N1C(=O)c1cccnc1 (stereo unspecified) | 0 | -4 | -6 | -1 | 38*
N/C(Cc1ccc([N+](=O)[O-])cc1)=N\OC(=O)c1ccc(Br)cc1 | ? | 171* | 12 | -1 | -10
CC(=O)N1CCN(C(=S)c2ccc([N+](=O)[O-])cc2)CC1 | -5 | 1 | 48* | 0 | -16
COC(=O)c1ccc(Cl)cc1NC(=O)N1CCC(CN2CCC(C)CC2)CC1 | · | · | · | 1 | -10
